Target: GABARAPL2, P60520
Experiment: median log2 fold change of GCK-ALFA target abundance (FLAG IP / Myc IP barcode read proportion) (log2 ratio); each designed protein is fused to an ALFA-tag nanobody in HEK293 cells to bring the named protein to FLAG-tagged glucokinase (GCK); Myc marks an untargeted standard; higher = target protein stabilised (more abundant)
Settings: target protein: 3xFLAG-MCP-GCK-ALFA reporter; HEK293 landing pad (RPLP)
Summary of the method: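 HEK293 landing-pad cells received a recombined binder library fused to the ALFA nanobody and were induced with 2 μg mL^−1 doxycycline, then transfected with a plasmid encoding a FLAG-tagged target and a Myc-tagged standard. Lysates were collected after 48 h for anti-FLAG and anti-Myc immunoprecipitation, and the circular RNA barcodes were reverse transcribed, amplified and sequenced. Target abundance for each binder is the median log2 ratio of FLAG to Myc barcode read proportions. Barcodes had to reach a proportion of at least 10^−7 in both replicates, each binder needed at least 3 barcodes per replicate, a pseudocount of 10^−6 was applied, and the two replicates were pooled.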

GABARAPL2, P60520, sequence (P60520 whole entry, the tested form may be a part): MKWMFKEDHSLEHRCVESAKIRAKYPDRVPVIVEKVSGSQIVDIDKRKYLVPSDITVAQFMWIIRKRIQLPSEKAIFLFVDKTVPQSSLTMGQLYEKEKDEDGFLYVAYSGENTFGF

B1: GBRAPL2_64_7408 (protein)
chain: AKVHLAIAYEFKESTENGKKVLKLEATVYVIEDGEITELEAEVTATQLSETTWEVKLVLRQPDGSVLERTEVVTVPYEDVETEMLDLILEAAREAVAARR
median log2 fold change: 0.118

B2: GBRAPL2_63_7400 (protein)
chain: SAAKKALEALLEHAILDLETAERLEKALEEETDEEKLYEALVEAILDLNPEATREQAEEIADLLIELAKQSEAALKAAVRALSTVPLEEALAFLRAAVAA
median log2 fold change: -0.0605

B3: GBRAPL2_63_7399 (protein)
chain: SAAKKALEALLEHAILDLDTAERLDKALENEKDEEKLRKALVEAILDINPEATEEEAERMADLLLELAKKSEAALKEAVRALSTMDLPEALAFLEALVAA
median log2 fold change: -0.0717

B4: GBRAPL2_83_7415 (protein)
chain: VERTVLITTEITVRHPDLTEEEALDLAGDVAARLREHGVKTVVGVEERDGVVHIVLESLTPDDPALRAAIDEEVDALVAELRARGAEVEVRREEEVVDVP
median log2 fold change: -0.00519

B5: GBRAPL2_83_7413 (protein)
chain: MTVRLALELTVTLEGDEEEKEALLDMMVETADELRKLGAAAVVAIEEEDGVLTIVLDVLVVGNKEQVEKVKKKLEEAAKEIKEKFPNAKVEVKVLEEEEL
median log2 fold change: -0.417

B6: GBRAPL2_63_7404 (protein)
chain: SSAEKVLKTLLEYATLDLDTAERLEEALESNASEEELREALVEAIKDIRPDLTEEEAERVADLLIELAKQSEELLKEAVRDLDTLENDEFLKRLEELVAA
median log2 fold change: 0.0151

B7: GBRAPL2_63_7406 (protein)
chain: SAVRRVLEALLRHAILDLDTAELLDEALETETDEEALYETLVEAILRIRPELTPEEAREVADKLIALAEQSEALLAEAVRDLTTLSKEEFLARLDALVAE
median log2 fold change: -0.0969

B8: GBRAPL2_63_7403 (protein)
chain: SEVEKVLKAILEYATLDLDTAERIDKALESNLSEEELFEVLVETIKDINPELTDEEAEKIAELLIELAKQSEEKLKEAVRKLQTMENEEFIAYLEELVKE
median log2 fold change: -0.012

B9: GBRAPL2_63_7402 (protein)
chain: SAVERVLRTLLEHAVLDLDTAERLEKALESNLSDEELFKTLVEAIKDINPELTEEEAERVARLLIALAEQSEALLVEAVRQLSTLENEEFLALLEALVAA
median log2 fold change: 0.0388

B10: GBRAPL2_63_7391 (protein)
chain: SLADKTAALLSRLGAVPLELAEAWEAAAAALTDVAAFAEAAAAAAAAINPRIDAERQAILEEAIRRALTEDDPLAVEIVSAIINNEPDEEIRALWKKLLA
median log2 fold change: 0.206

B11: GBRAPL2_85_7420 (protein)
chain: MEKITIVARTLEEAVEMAVDVVEALDPKGEIEVELIVLVPSSELEKAIAELPKAAEELKKKFQELAKKHPGLKINAEIEIFDSDTREFHPDVKKFTVEDK
median log2 fold change: 0.19

B12: GBRAPL2_63_7397 (protein)
chain: MTAKKVLEIILREAILDLETAEKLEEALKNEKTEEALREALVEAILDMRPDLTEEEAEEIVDLLLELQKKSEELAREGVRALSTLDNEEALAYLKELVAK
median log2 fold change: 0.0233

B13: GBRAPL2_63_7396 (protein)
chain: MIAKKVLEILLREAILDLETAEELEKALEEEKTEEELRKALVKAILDLNPDLTEEEAEEIVELLLELAKKSEELARKAVRALSTLDNEEAFAFIKKLVAE
median log2 fold change: 0.0814

B14: GBRAPL2_63_7395 (protein)
chain: SAAARVLRALLEHAIVDLETAERIEEALATEKSAEALRETLVAALLDMIPELTEEEARELAAALEALARRSPELLREALRALQTLSLEEARARLAALLAA
median log2 fold change: 0.00583

B15: GBRAPL2_83_7414 (protein)
chain: TTIELDLLLEVKLKGDEEEKEELLDLMVEAADRLRELGASAAVAIKEENGVLEVEVHVIAVGDEELVKKVEEKLKEAAEEIKKKFPKAEVKVEVLERKEL
median log2 fold change: 0.119

B16: GBRAPL2_63_7407 (protein)
chain: MTVRKVLEALLEHAILDLDTAERLEEALENETDEEELFETLVEAILDIRPELTPEEAREVAEKLVELAKQSEELLKEAVRALTTLSKEEFLAYLDELVAK
median log2 fold change: 0.0216

B17: GBRAPL2_63_7405 (protein)
chain: MTAKKVLEALLRHAILPLDTAERLDEALENEEDEEKLRETLVEAILDIRPELTPEEAEYVAEKLLALAEQSEERLAEAVRALTTLSKEEFLARLDELVAE
median log2 fold change: -0.247

B18: GBRAPL2_63_7392 (protein)
chain: SLLDKVLKLLSRLGPVPLDLAERFEELAEELSDEEELAKAIAEAVQEDNPHIDEERRKILEEAILKALTEDSEIAIKIASAIINGAPMEEIEKLLEELKK
median log2 fold change: 0.0699

B19: GBRAPL2_63_7394 (protein)
chain: SAARKVLEALLEHAIIDLETAERLEKALEEAKSEEELRKTLVEALLDMIPELTEEEAEELADMLIELAKKSEELLKEAILALQTLSKEEALAKLKALVAE
median log2 fold change: 0.071

B20: GBRAPL2_63_7393 (protein)
chain: STWARVLRLILEHATIDLETAERLEAALESNASDEELFATLVEALQDIRPELTPEQARDIAAKLARLAERSEALAAEAVRRLDTMSLEEFLAHLDALVAA
median log2 fold change: 0.216

B21: GBRAPL2_85_7421 (protein)
chain: TEKVTIVAHTLEEVVDMSVDVLEALEPKGTVEIEGIVAVPSSELEKALKELPKAAEELKKRLEELAKKRPGLTINAEIRIFNLDTKEFHPKVEKFTVKNE
median log2 fold change: 0.266

B22: GBRAPL2_83_7416 (protein)
chain: MKKRVLITHEIEVKSEKVTKEEALDLAGDVAERLREKGIAAVVSVEEEDGVILVEIEALLEDSEEKIKIVEEEVEKLVKRLEELGAEVKLKTEREEEIVP
median log2 fold change: 0.184

B23: GBRAPL2_63_7401 (protein)
chain: SSVEKVLKTLLEYAVLDLDTAEKIDKALENNESDEELFKTLVEAIKDIRPDLTEEEAEEIAKLLIELAKKSEELLKEAVRKLDTMENEEFIKYLKELVEK
median log2 fold change: 0.131

B24: GBRAPL2_93_7422 (protein)
chain: MKVKVTIIRLVNGEVVEEEEREVTVEEAKKLIEELLKEAVANGERVIIEIYDKDTGWTFGDYVENEEQAEKALKRAKEILDDLEKEGKEVEITITIEKKT
median log2 fold change: 0.15

B25: GBRAPL2_54_7390 (protein)
chain: LVEVELILIVSGELPEEEIERIEELLKEKTEELLKKHSDKIEKILRFEREREDGVVLISVELLVKEEYKEEVIDELIKIAEEIREESGVEIKSVIAESSD
median log2 fold change: -0.0228

B26: GBRAPL2_83_7418 (protein)
chain: VKTIRVITYDIEIKSENITEEEALDMAGDVAEELRKKGVKTVVGVEEENGVVHVTLEAIHEDDEELRKLIDEEVEKLVKELEAKGAEVKVKVEEELEEIE
median log2 fold change: 0.388

B27: GBRAPL2_83_7417 (protein)
chain: VKKLKVITHDIEIKSENITEEEALDMAGDVAAELRKHGIKTVVGVERENGVVKVELESIMEDNEEKEKLVHEEVEKLVEELKKKGAEVKVETEEEIVEVE
median log2 fold change: 0.0338

B28: GBRAPL2_63_7398 (protein)
chain: MLAKKVLEALLENAILPLDLAEELEKALETLKTEEELRETLVKAILELNPELTEEEAEEIVDLLIELAKKSEELLKEGVRALSTLDNETAKEYLKKLVAE
median log2 fold change: 0.0619

B29: GBRAPL2_85_7419 (protein)
chain: MEKVTIVARSLAEAVDMAVDVVEALEPEGEIEVDLIVLVPSSELEAALAALPAAAAELKARLQELARRHPGLVVRAEVEIFDSDTREFHPDVRRFTVRDE
median log2 fold change: 0.0842

B30: GBRAPL2_64_7409 (protein)
chain: PKVHLAIAYEVEEREEDGKKVLVLDATVYVIKDGEITELEAKVVAEQLSETTWLVKLELKKPDGSVIKREEVVEAPWEDVETEMLELVDEAAREAVEEEE
median log2 fold change: -0.0236

B31: GBRAPL2_83_7411 (protein)
chain: MKIELDVELTVVIKGDEEEVEKIEDMMVETARELRKLGAAAVVATKEEDGVYTFVLDVLYVGDEEGAKKVIELLKESAEKIKKEFPEAKVTVKVVEKKVL
median log2 fold change: -0.364

B32: GBRAPL2_83_7410 (protein)
chain: MEVLLELELTVTYKGNEEDKEKILDMLLEAQDKLRELGATAVVAEKLENGVYTFSLYAIYRGPREGAEKVRKTLEEFAEKIKKEFPEAKVEVKVLEEREL
median log2 fold change: -0.0517

— the supplement of paper PMC12632987
